Where “and” joins values, the source holds several entries; their conditions need not be identical. Equal values may be shown once. Calls of active or inactive are those of the source.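 Rule for the calls, unless noted: active = thallium flux through the channel raised or lowered by more than 3 SD from vehicle-only wells, actives on both sides; inactive = the rest.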 Numbered stars: 1 amine (or outer) side, 2 acyl side, 3 side chain; on linkers, the order of the positions; unused ones are H or OH. Bridge positions count the residues as written; N and C are the ends. Square brackets hold non-standard residues; d marks the D form. Peptide text beside a SMILES is read from it. I, II: the chains in the order shown. Actinocin(9to1) = Cc1c2oc3c(C)ccc(C(=O)[*:1])c3nc-2c(C(=O)[*:2])c(N)c1=O; NMeV = CN[CH](C(=O)O)C(C)C; Sar = CNCC(=O)O
Experiments:
[1] = signal quenchers or enhancers, Cy5 substrate/SSB – biochemical, NIH Clinical Collection, E. coli SSB, artefact control for HCV NS3 helicase inhibitor project (AID 743268; call rule not given here); settings: Cy5-oligo bound E. coli SSB, fluorescence interference
[2] = test system: Hepatitis C virus NS3 helicase; assay: blockers of NS3h binding to DNA – biochemical, fluorescence polarization, NIH Clinical Collection, primary screen (AID 743270; call rule not given here); settings: NS3 helicase binding to Cy5-dT15 DNA, stronger effect = higher value, concentration not given here
[3] = biological target: Single-stranded DNA-binding protein (Escherichia coli (strain K12)) (UniProt P0AGE0); assay: SSB-ssDNA binding inhibitors – biochemical, fluorescence polarization, NIH Clinical Collection, counter-screen for HCV NS3 helicase inhibitor project (AID 743271; in the data active = inhibition above about 28%); settings: E. coli SSB-DNA binding, stronger effect = higher value, concentration not given here
[4] = compounds distorting NS3 helicase fluorescence signal – biochemical, NIH Clinical Collection, artefact control for HCV NS3 helicase inhibitor project (AID 743272; call rule not given here;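 note: HCV NS3 helicase with a Cy5 labelled single stranded DNA probe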); settings: fluorescence interference counterscreen, HCV NS3 helicase assay; stronger effect = lower value
[5] = test system: Neuropilin-2 / VEGF-C interaction (human); assay: small molecules blocking Neuropilin-2/VEGF-C interaction – biochemical, microplate binding format, z-score (AID 743281; call rule not given here); settings: microplate NRP2/VEGF-C binding assay; stronger effect = lower value
[6] = modulation of C. elegans fzo-1 (AID 1259413; call rule not given here;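 note: fzo-1 mutant C. elegans worms in liquid wells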); settings: C. elegans fzo-1 modulator screen, mean read-out; stronger effect = higher value
[7] = galactose survival enhancers in mitochondrial complex I cybrids – cell-based, galactose medium, ATP luminescence, primary screen (AID 1645843;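 active = z-score of at least 1.8 in each of two replicates, scored against plate mean and spread of sample wells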;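 note: positive z means more ATP and so rescue of galactose-driven cybrid death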); settings: complex I mutant cybrid cells, 72 h, stronger effect = higher value
F380Y = assay: BK channel mutant inhibitors and activators – cell-based, U2OS BacMam, thallium flux, beta subunits, selectivity assay, profiling panel (AID 1259406); settings: U2OS BacMam BK variants, at 30 µM;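 note: initial slope of Thallos dye fluorescence rise after thallium is added; log ratio against the mean of 0.3% DMSO vehicle wells on the same plate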
F380Y/beta1 = assay: as above; settings: U2OS BacMam BK variants, at 30 µM
F380Y/beta2Delta = assay: as above; settings: U2OS BacMam BK variants, at 30 µM
F380Y/beta4 = assay: as above; settings: U2OS BacMam BK variants, at 30 µM
[8] = biological target: Calcium-activated potassium channel subunit alpha-1 (Homo sapiens) + Leucine-rich repeat-containing protein 26 (Homo sapiens) (UniProt Q12791+Q2I0M4); assay: as above; settings: U2OS BacMam BK variants, F380Y/Slo1WT/gamma1, at 30 µM
R275C = assay: as above; settings: U2OS BacMam BK variants, at 30 µM
R275C/beta1 = assay: as above; settings: U2OS BacMam BK variants, at 30 µM
R275C/beta2Delta = assay: as above; settings: U2OS BacMam BK variants, at 30 µM
R275C/beta4 = assay: as above; settings: U2OS BacMam BK variants, at 30 µM
R275C/Slo1WT/beta2 = assay: as above; settings: U2OS BacMam BK variants, at 30 µM
[9] = P. berghei load reduction in hepatocytes – cell-based, HepG2, luciferase luminescence, HepG2 viability, primary screen (AID 624349; in the data active = parasite load remaining mostly below about 12%, no sharp cut-off; inactive = mostly above about 10%;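 note: 100% = mean of DMSO negative control wells on the same plate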); settings: P. berghei liver stage in HepG2, luciferase luminescence, concentration not given here; parasite load remaining: stronger effect = lower value; viability: measured here: HepG2 viability without parasites
[10] = viability loss with induced miR-34 in A549 – imaging, A549 dox-inducible miR-34, nuclei and caspase counts, primary screen (AID 1347080;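 active = compounds whose cell count with miR-34 switched on is under 0.7 times the count with it off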); settings: A549 miR-34 inducible, Hoechst nuclei count, 48 h
[11] = EMT-state selective cytotoxicity in co-culture – imaging, PC-3E GFP, TEM4-18 mCherry, primary screen (AID 1345086;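 active = compounds killing one labelled cell type while sparing the other, by normalised counts and ratio limits, not self-fluorescent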;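 note: cells exposed to compound for 72 h before imaging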;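 for red/green cell ratio (normalised): normalised mesenchymal count divided by normalised epithelial count so high means epithelial killing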); settings: PC-3E GFP / TEM4-18 mCherry co-culture, imaging cell counts, at 1 µM
[12] = stronger effect = lower value, cell number ratio, induced over uninduced
[13] = measured here: relative caspase fold change +Dox/-Dox
[14] = measured here: total cells with miR-34 induction, stronger effect = lower value
[15] = measured here: total cells without miR-34 induction

Calcium-activated potassium channel subunit alpha-1 (Homo sapiens) + Leucine-rich repeat-containing protein 26 (Homo sapiens), sequence (Q2I0M4 whole entry, looked up, one chain of several): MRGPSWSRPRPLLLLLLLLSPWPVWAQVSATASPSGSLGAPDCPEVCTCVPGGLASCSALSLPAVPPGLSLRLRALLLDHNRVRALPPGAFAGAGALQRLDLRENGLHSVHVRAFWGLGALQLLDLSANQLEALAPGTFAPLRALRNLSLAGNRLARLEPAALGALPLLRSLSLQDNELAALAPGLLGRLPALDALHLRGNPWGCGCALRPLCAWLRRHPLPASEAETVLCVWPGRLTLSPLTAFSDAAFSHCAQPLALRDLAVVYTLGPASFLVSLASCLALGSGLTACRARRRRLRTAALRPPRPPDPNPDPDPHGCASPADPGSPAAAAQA

CC(C(O)c1ccc(O)cc1)N1CCC(Cc2ccccc2)CC1 (centres undefined)
active: log fold change Tl+ flux [8] -0.0962 | log fold change Tl+ flux (R275C) -0.193 | log fold change Tl+ flux (R275C/beta2Delta) -0.218
inactive: fluorescence ratio [1] 1.03 | inhibition [2] -6.73% | inhibition [3] -4.72% | fluorescence ratio [4] 0.98 | z-score [5] -0.156 | mean signal [6] 233 | z-score [7] -1.16 and -1.04 and -0.25 | log fold change Tl+ flux (F380Y) 0.0449 | log fold change Tl+ flux (F380Y/beta1) -0.0111 | log fold change Tl+ flux (F380Y/beta2Delta) 0.00326 | log fold change Tl+ flux (F380Y/beta4) 0.0228 | log fold change Tl+ flux (R275C/beta1) -0.0365 | log fold change Tl+ flux (R275C/beta4) -0.0303 | log fold change Tl+ flux (R275C/Slo1WT/beta2) 0.00646

CC(=O)CCCCn1cnc2c1c(=O)n(C)c(=O)n2C
1.72: fold change [10, 13]
9610: cell count [10, 14]
inactive: parasite load remaining [9] 108% | fluorescence ratio [1] 1.04 | inhibition [2] -0.4% | inhibition [3] -0.1% | fluorescence ratio [4] 0.95 | z-score [5] -1.78 | mean signal [6] 257 | fold change [10, 12] 0.919 | z-score [7] 0.63 | log fold change Tl+ flux (F380Y) -0.0664 | log fold change Tl+ flux (F380Y/beta1) -0.015 | log fold change Tl+ flux (F380Y/beta2Delta) -0.0429 | log fold change Tl+ flux (F380Y/beta4) -0.0419 | log fold change Tl+ flux [8] 0.0418 | log fold change Tl+ flux (R275C) -0.00612 | log fold change Tl+ flux (R275C/beta1) -0.0249 | log fold change Tl+ flux (R275C/beta2Delta) 0.0157 | log fold change Tl+ flux (R275C/beta4) -0.0496 | log fold change Tl+ flux (R275C/Slo1WT/beta2) -0.0588
10500: cell count [10, 15]
91.8%: viability [9]

C[n+]1ccccc1C=NO
13300: cell count [10, 15]
1: normalised cell number ([11]; measured here: epithelial PC-3E GFP cell survival)
11500: cell count [10, 14]
inactive: parasite load remaining [9] 51.7% | red/green cell ratio (normalised) ([11]; actives lie on both sides, counts scaled to control wells, 1 = unselective) 1.01 | fold change [10, 12] 0.861 | log fold change Tl+ flux (F380Y) -0.0173 | log fold change Tl+ flux (F380Y/beta1) 0.0118 | log fold change Tl+ flux (F380Y/beta2Delta) -0.00109 | log fold change Tl+ flux (F380Y/beta4) -0.0377 | log fold change Tl+ flux [8] -0.000474 | log fold change Tl+ flux (R275C) -0.00984 | log fold change Tl+ flux (R275C/beta1) 0.0135 | log fold change Tl+ flux (R275C/beta2Delta) 0.00623 | log fold change Tl+ flux (R275C/beta4) -0.0487 | log fold change Tl+ flux (R275C/Slo1WT/beta2) -0.0159
1.02: normalised cell number ([11]; measured here: mesenchymal TEM4-18 mCherry cell survival)
4.73: fold change [10, 13]
127%: viability [9]

Nc1ncnc2c1ncn2[C@@H]1O[C@H](CO)C[C@@H]1O
93.2%: viability [9]
inactive: parasite load remaining [9] 137% | fluorescence ratio [1] 0.96 | inhibition [2] -2.77% | inhibition [3] 2.21% | fluorescence ratio [4] 0.87 | z-score [5] -0.398 | mean signal [6] 230 | log fold change Tl+ flux (F380Y) 0.0402 | log fold change Tl+ flux (F380Y/beta1) 0.0107 | log fold change Tl+ flux (F380Y/beta2Delta) -0.0103 | log fold change Tl+ flux (F380Y/beta4) 0.0334 | log fold change Tl+ flux [8] 0.00963 | log fold change Tl+ flux (R275C) -0.0453 | log fold change Tl+ flux (R275C/beta1) -0.0213 | log fold change Tl+ flux (R275C/beta2Delta) 0.0189 | log fold change Tl+ flux (R275C/beta4) -0.00206 | log fold change Tl+ flux (R275C/Slo1WT/beta2) 0.0268

CN(C)[C@@H]1C(=O)C(C(=O)NCN2CCCC2)=C(O)[C@@]2(O)C(=O)C3=C(O)c4c(O)cccc4[C@@](C)(O)C3CC12 (some centres undefined)
9290: cell count [10, 14]
91.9% and 67.8%: viability [9]
inactive: parasite load remaining [9] 77.2% and 69.4% | inhibition [2] -3.71% | z-score [5] 0.267 | mean signal [6] 213 | fold change [10, 12] 0.896 | log fold change Tl+ flux (F380Y) -0.0801 | log fold change Tl+ flux (F380Y/beta1) -0.00765 | log fold change Tl+ flux (F380Y/beta2Delta) -0.0371 | log fold change Tl+ flux (F380Y/beta4) -0.0313 | log fold change Tl+ flux [8] 0.0591 | log fold change Tl+ flux (R275C) 0 | log fold change Tl+ flux (R275C/beta1) -0.0252 | log fold change Tl+ flux (R275C/beta2Delta) 0.0108 | log fold change Tl+ flux (R275C/beta4) -0.0407 | log fold change Tl+ flux (R275C/Slo1WT/beta2) 0.0233
active: fluorescence ratio [1] 0.68 | inhibition [3] 45.3% | fluorescence ratio [4] 0.76
10400: cell count [10, 15]
0.92: fold change [10, 13]

Cc1c2oc3c(C)ccc(C(=O)NC4C(=O)NC(C(C)C)C(=O)N5CCCC5C(=O)N(C)CC(=O)N(C)C(C(C)C)C(=O)OC4C)c3nc-2c(C(=O)NC2C(=O)NC(C(C)C)C(=O)N3CCCC3C(=O)N(C)CC(=O)N(C)C(C(C)C)C(=O)OC2C)c(N)c1=O (centres undefined) (I: TVP[Sar][NMeV] / II: TVP[Sar][NMeV]; ester I:1-I:C, II:1-II:C; linker I:N-II:N via Actinocin(9to1); configuration not given here)
2570: cell count [10, 15]
2640: cell count [10, 14]
inactive: fold change [10, 12] 1.02 | z-score [7] -1.86 | log fold change Tl+ flux (F380Y) -0.0282 | log fold change Tl+ flux (F380Y/beta1) 0.0244 | log fold change Tl+ flux (F380Y/beta2Delta) -0.0313 | log fold change Tl+ flux (F380Y/beta4) -0.0252 | log fold change Tl+ flux [8] -0.013 | log fold change Tl+ flux (R275C) -0.0516 | log fold change Tl+ flux (R275C/beta1) 0.0499 | log fold change Tl+ flux (R275C/beta2Delta) -0.00324 | log fold change Tl+ flux (R275C/beta4) 0.0337 | log fold change Tl+ flux (R275C/Slo1WT/beta2) 0.0757
1.2: fold change [10, 13]

O=C(O)COCCN1CCN([C@H](c2ccccc2)c2ccc(Cl)cc2)CC1
inactive: parasite load remaining [9] 91.6% | z-score [5] -0.677 | mean signal [6] 261 | log fold change Tl+ flux (F380Y) 0.0476 | log fold change Tl+ flux (F380Y/beta1) 0.0381 | log fold change Tl+ flux (F380Y/beta2Delta) 0.0598 | log fold change Tl+ flux (F380Y/beta4) -0.027 | log fold change Tl+ flux [8] 0.0629 | log fold change Tl+ flux (R275C) -0.011 | log fold change Tl+ flux (R275C/beta2Delta) 0.083 | log fold change Tl+ flux (R275C/beta4) 0.0472 | log fold change Tl+ flux (R275C/Slo1WT/beta2) 0.0404
active: log fold change Tl+ flux (R275C/beta1) 0.122
73.9%: viability [9]

Fc1ccc(C2CCNCC2COc2ccc3c(c2)OCO3)cc1 (centres undefined)
5960 and 7070 and 8540: cell count [10, 14]
0.26%: viability [9]
1.42 and 1.09 and 2.45: fold change [10, 13]
active: log fold change Tl+ flux (F380Y) 0.146 | log fold change Tl+ flux (F380Y/beta2Delta) 0.246 | log fold change Tl+ flux (F380Y/beta4) 0.274 | log fold change Tl+ flux (R275C/beta1) 0.254 | log fold change Tl+ flux (R275C/beta2Delta) 0.126 | log fold change Tl+ flux (R275C/beta4) 0.218
inactive: parasite load remaining [9] -4.52% | fluorescence ratio [1] 1 | inhibition [2] -15% | inhibition [3] 3.34% | fluorescence ratio [4] 0.83 | fold change [10, 12] 0.992 and 1.04 and 0.943 | z-score [7] -0.98 and -1.43 | log fold change Tl+ flux (F380Y/beta1) 0.116 | log fold change Tl+ flux [8] 0.0579 | log fold change Tl+ flux (R275C) 0.0588 | log fold change Tl+ flux (R275C/Slo1WT/beta2) -0.0537
6000 and 6830 and 9050: cell count [10, 15]
